Values joined by “and” are separate entries in the source; they are usually repeats but may differ in a detail not shown here. Equal values may be shown once. Records with an inconclusive call do not appear. A structure can be active in one record and inactive in another. Active and inactive are the calls of the source. Rule for the calls, unless noted: active = hit-call score of the fitted dose curve at least 0.9, where 1 is the maximum; inactive = score below 0.9.
Experiments:
[1] = ATG_M_32_TRANS: Attagene TRANS-FACTORIAL HepG2 Assay for M32 Transcription Factor (Internal Marker) (AID 2282984; active = hit-call score of the fitted dose curve at least 0.9, where 1 is the maximum;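 note: transcript level of a background control reporter unit measured by RT-PCR and capillary electrophoresis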); conditions: HepG2 Attagene TRANS M32 internal marker reporter
Outline: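 Capillary electrophoresis of 6-FAM-labelled reporter fragments gives the signal; data fitted for gain over DMSO negative control. Source: HepG2 cells bearing transient multiple reporter transcription units, 24 h exposure.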

[2] = biological target: Transcriptional activator Myb (Homo sapiens) (UniProt P10242); assay: ATG_Myb_CIS: Attagene CIS-FACTORIAL HepG2 Assay for human Myeloblastosis (Myb) Proto-Oncogene Transcription Factor (AID 2282986); conditions: HepG2 Attagene CIS-FACTORIAL Myb reporter transcription; actives raise or lower the signal
Outline: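 Transiently transfected HepG2 cells carrying a multiplexed cis-promoter reporter set report endogenous Myb activity after 24 h compound exposure. Reporter mRNA is read by RT-PCR with capillary electrophoresis of fluorescent products, fitted bidirectionally against DMSO.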

[3] = biological target: Nuclear respiratory factor 1 (Homo sapiens) (UniProt Q16656); assay: ATG_NRF1_CIS: Attagene CIS-FACTORIAL HepG2 Assay for human Nuclear Respiratory Factor 1 (NRF1) Orphan Gene (AID 2282987); conditions: HepG2 NRF1 cis-element reporter, Attagene multiplex; actives raise or lower the signal
Outline: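 HepG2 cells transiently transfected with multiple cis-regulated reporter units, exposed 24 h. Reporter mRNAs measured by RT-PCR, fluorescent labelling, HpaI digestion and capillary electrophoresis; bidirectional fitting against DMSO.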

[4] = ATG_NFI_CIS: Attagene CIS-FACTORIAL HepG2 Assay for human Nuclear Factor I (NFI) (AID 2282989); conditions: HepG2 cis-regulatory reporter, NFI response element transcription; actives raise or lower the signal
Outline: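 HepG2, transient MRTU, 24 h exposure; RNA→cDNA→PCR→FAM label→HpaI→CE fluorescence. Bidirectional fit, DMSO = baseline.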

[5] = biological target: Myc proto-oncogene protein (Homo sapiens) (UniProt P01106); assay: ATG_Myc_CIS: Attagene CIS-FACTORIAL HepG2 Assay for human Myelocytomatosis (Myc) Proto-Oncogene Transcription Factor (AID 2282990); conditions: HepG2, Attagene cis-reporter transcription factor activity; actives raise or lower the signal
Outline: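 Read-out: fluorescent reporter mRNA fragments resolved by capillary electrophoresis after RT-PCR. Human HepG2 liver cells carried transfected cis-element reporter units and were dosed for 24 h. Gain or loss of signal fitted relative to DMSO baseline.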

[6] = ATG_NRF2_ARE_CIS: Attagene CIS-FACTORIAL HepG2 Assay for human Nuclear Factor Erythroid 2 Related Factor 2 (NFR2) response to Antioxidant Response Elements (ARE) (AID 2282992); conditions: HepG2 Attagene ARE/NRF2 reporter, transcription factor activity; actives raise or lower the signal;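 for AC50: reporter mRNA level measured by RT-PCR and capillary electrophoresis fluorescence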
Outline: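 HepG2 cells transiently transfected with multiplexed cis-element reporter constructs, 24 h after chemical dosing; reporter mRNA quantified by RT-PCR, fluorescent primer extension, HpaI digestion and capillary electrophoresis. Bidirectional fit relative to DMSO.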

[7] = ATG_Oct_MLP_CIS: Attagene CIS-FACTORIAL HepG2 Assay for human Octamer-Binding Transcription Factor (Oct) (AID 2282993); conditions: HepG2 Attagene cis-factorial Oct reporter, mRNA; actives raise or lower the signal
Outline: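 Multiplexed cis-reporter assay in human liver HepG2 cells, 24 h incubation. Reporter RNA amplified and labelled, then resolved by capillary electrophoresis; DMSO serves as negative control and baseline.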

[8] = BSK_3C_TissueFactor: BioMAP Diversity Plus: 3C Assay for Tissue Factor Biomarker Activity (AID 2282997); conditions: BioMAP 3C HUVEC, tissue factor biomarker readout; actives raise or lower the signal
Outline: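 Human vascular primary cells (umbilical vein endothelium) received test chemical; Tissue Factor was determined by ELISA at 24 h, and both gain and loss of signal versus DMSO were fitted.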

[9] = BSK_3C_uPAR: BioMAP Diversity Plus: 3C Assay for Urokinase-type plasminogen activator receptor (uPAR) Biomarker Activity (AID 2282998); conditions: BioMAP 3C HUVEC, uPAR biomarker ELISA; actives raise or lower the signal
Outline: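 Dose primary human umbilical vein endothelial cells, incubate 24 h, measure cell-surface uPAR by ELISA, then fit the signal in both directions against the DMSO negative control.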

[10] = BSK_3C_VCAM1: BioMAP Diversity Plus: 3C Assay for Vascular cell adhesion molecule 1 (VCAM1) Biomarker Activity (AID 2282999); conditions: BioMAP 3C HUVEC, VCAM1 ELISA, cytokine-stimulated; actives raise or lower the signal
Outline: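 Human umbilical vein endothelial cells (3C system), biomarker read by ELISA 24 h after dosing; bidirectional fit against DMSO baseline. Cytotoxicity tracked by SRB total-protein staining in parallel cultures at biomarker time.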

[11] = BSK_4H_Eotaxin3: BioMAP Diversity Plus: 4H Assay for Eotaxin 3 Biomarker Activity (AID 2283000); conditions: primary human endothelial cells (HUVEC); actives raise or lower the signal
Outline: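 Readout is Eotaxin-3 (CCL26) level by ELISA in primary human umbilical vein endothelial cells harvested 24 h after chemical exposure; activity fitted in both directions against DMSO control.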

[12] = biological target: Hepatocyte nuclear factor 4-alpha (Homo sapiens) (UniProt P41235); assay: ATG_HNF4a_TRANS: Attagene TRANS-FACTORIAL HepG2 Assay for human Hepatocyte Nuclear Factor 4 alpha (HNF4a) (AID 2282982; active = hit-call score of the fitted dose curve at least 0.9, where 1 is the maximum); conditions: HepG2 HNF4a transactivation reporter, mRNA readout
Outline: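 Gain-of-signal mRNA induction, relative to DMSO vehicle, was read after 24 h compound treatment of HepG2 cells bearing transfected GAL4-UAS reporters. Detection used RT-PCR, 6-FAM primer extension and capillary electrophoresis.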

[13] = ATG_NF_kB_CIS: Attagene CIS-FACTORIAL HepG2 Assay for human Nuclear Factor Kappa B (NF-kB) (AID 2282991); conditions: HepG2 Attagene cis-factorial NF-kB reporter mRNA; actives raise or lower the signal
Outline: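 HepG2 cells transfected with cis-promoter-driven reporter units, so endogenous transcription factor activity is measured. Reporter mRNA quantified 24 h after dosing by RT-PCR and capillary electrophoresis, with bidirectional fitting against DMSO.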

[14] = biological target: Oxysterols receptor LXR-beta (Homo sapiens) (UniProt P55055); assay: ATG_LXRb_TRANS: Attagene TRANS-FACTORIAL HepG2 Assay for human Liver X Receptor beta (LXRb) (AID 2282981; active = hit-call score of the fitted dose curve at least 0.9, where 1 is the maximum); conditions: HepG2 Attagene TRANS GAL4-LXRb reporter, mRNA
Outline: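 Gain-of-signal mRNA reporter endpoint, DMSO as negative control. Transiently transfected HepG2 cells carrying the NR-Gal4 chimera and GAL4-UAS reporter units were treated 24 h; transcripts quantified by RT-PCR and capillary electrophoresis fluorescence.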

[15] = biological target: Nuclear receptor subfamily 4 group A member 2 (Homo sapiens) (UniProt P43354); assay: ATG_NURR1_TRANS: Attagene TRANS-FACTORIAL HepG2 Assay for human Nuclear Receptor Related Protein 1 (NURR1) (AID 2282985; active = hit-call score of the fitted dose curve at least 0.9, where 1 is the maximum); conditions: HepG2 Attagene TRANS reporter, mRNA readout
Outline: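 HepG2 / transient MRTU transfection / 24 h compound exposure / RT-PCR + CE fluorescence of reporter mRNA / gain-of-signal vs DMSO.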

[16] = biological target: human Peroxisome Proliferator-activated Receptor alpha (PPARa), PPARA (gene 5465) (UniProt Q07869); assay: ATG_PPARa_TRANS: Attagene TRANS-FACTORIAL HepG2 Assay for human Peroxisome Proliferator-activated Receptor alpha (PPARa) (AID 2283001; active = hit-call score of the fitted dose curve at least 0.9, where 1 is the maximum)
Outline: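 Measures transcriptional activity of an exogenous chimeric PPARa-Gal4 protein in transiently transfected HepG2 cells after 24 h dosing. Reporter mRNA quantified via RT-PCR and capillary electrophoresis; DMSO served as negative control.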

Measured: AC50

Chain of Oxysterols receptor LXR-beta (Homo sapiens) (P55055 whole entry, looked up, the tested form may be a part): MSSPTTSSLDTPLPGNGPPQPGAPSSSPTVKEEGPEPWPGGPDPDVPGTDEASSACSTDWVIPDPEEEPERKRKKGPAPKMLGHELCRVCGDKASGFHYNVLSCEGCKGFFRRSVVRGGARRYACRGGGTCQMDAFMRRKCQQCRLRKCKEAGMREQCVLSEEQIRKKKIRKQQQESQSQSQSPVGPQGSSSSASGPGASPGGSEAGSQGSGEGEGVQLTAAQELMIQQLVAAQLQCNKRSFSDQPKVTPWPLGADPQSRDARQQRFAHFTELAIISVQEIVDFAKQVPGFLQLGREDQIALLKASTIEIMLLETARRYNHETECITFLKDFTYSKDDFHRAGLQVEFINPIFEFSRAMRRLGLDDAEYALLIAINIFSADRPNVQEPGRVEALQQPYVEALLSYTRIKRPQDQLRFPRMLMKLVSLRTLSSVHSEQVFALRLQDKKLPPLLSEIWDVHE
Chain of Myc proto-oncogene protein (Homo sapiens) (P01106 whole entry, looked up, the tested form may be a part): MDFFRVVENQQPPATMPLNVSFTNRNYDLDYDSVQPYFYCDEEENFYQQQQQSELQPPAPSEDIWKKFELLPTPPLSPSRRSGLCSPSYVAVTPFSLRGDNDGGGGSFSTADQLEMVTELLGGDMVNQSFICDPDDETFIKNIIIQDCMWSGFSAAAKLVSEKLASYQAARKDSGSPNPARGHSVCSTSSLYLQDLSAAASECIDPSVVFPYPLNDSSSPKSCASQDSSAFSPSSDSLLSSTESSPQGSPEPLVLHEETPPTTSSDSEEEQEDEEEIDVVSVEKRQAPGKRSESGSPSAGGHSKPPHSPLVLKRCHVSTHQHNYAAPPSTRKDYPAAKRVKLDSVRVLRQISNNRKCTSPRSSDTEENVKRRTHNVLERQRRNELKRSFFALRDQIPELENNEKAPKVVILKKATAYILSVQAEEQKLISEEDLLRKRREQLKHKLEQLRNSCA
Chain of Nuclear receptor subfamily 4 group A member 2 (Homo sapiens) (P43354 whole entry, looked up): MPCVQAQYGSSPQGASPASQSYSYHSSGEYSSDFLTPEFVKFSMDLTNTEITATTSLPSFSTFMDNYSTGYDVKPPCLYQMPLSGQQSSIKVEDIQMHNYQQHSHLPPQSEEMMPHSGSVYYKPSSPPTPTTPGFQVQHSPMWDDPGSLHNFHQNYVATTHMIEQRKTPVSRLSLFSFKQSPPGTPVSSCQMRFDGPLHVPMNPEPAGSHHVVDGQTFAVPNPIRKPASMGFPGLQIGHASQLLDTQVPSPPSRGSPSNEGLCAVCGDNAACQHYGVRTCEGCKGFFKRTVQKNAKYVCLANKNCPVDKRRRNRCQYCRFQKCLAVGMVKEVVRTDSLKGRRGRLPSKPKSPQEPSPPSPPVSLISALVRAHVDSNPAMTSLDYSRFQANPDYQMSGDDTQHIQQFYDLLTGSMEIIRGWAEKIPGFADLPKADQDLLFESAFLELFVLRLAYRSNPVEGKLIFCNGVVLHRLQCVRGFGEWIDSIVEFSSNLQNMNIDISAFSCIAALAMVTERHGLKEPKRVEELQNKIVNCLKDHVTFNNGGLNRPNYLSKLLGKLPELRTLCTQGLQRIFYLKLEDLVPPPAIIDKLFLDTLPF
Chain of Nuclear respiratory factor 1 (Homo sapiens) (Q16656 whole entry, looked up): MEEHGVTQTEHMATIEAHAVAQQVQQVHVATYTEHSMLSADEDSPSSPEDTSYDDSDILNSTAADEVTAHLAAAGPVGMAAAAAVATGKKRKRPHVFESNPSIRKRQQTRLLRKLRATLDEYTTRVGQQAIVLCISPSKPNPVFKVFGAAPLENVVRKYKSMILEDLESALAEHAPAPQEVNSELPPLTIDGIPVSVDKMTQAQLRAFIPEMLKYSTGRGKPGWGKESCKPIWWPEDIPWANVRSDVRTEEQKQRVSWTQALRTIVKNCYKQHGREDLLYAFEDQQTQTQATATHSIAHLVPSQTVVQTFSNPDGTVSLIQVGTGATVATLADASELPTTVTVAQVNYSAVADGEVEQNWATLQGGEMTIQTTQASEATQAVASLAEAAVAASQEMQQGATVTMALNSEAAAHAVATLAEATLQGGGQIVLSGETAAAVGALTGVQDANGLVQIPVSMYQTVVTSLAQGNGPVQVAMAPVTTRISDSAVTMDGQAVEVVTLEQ
Chain of human Peroxisome Proliferator-activated Receptor alpha (PPARa), PPARA (gene 5465) (Q07869 whole entry, looked up, the tested form may be a part): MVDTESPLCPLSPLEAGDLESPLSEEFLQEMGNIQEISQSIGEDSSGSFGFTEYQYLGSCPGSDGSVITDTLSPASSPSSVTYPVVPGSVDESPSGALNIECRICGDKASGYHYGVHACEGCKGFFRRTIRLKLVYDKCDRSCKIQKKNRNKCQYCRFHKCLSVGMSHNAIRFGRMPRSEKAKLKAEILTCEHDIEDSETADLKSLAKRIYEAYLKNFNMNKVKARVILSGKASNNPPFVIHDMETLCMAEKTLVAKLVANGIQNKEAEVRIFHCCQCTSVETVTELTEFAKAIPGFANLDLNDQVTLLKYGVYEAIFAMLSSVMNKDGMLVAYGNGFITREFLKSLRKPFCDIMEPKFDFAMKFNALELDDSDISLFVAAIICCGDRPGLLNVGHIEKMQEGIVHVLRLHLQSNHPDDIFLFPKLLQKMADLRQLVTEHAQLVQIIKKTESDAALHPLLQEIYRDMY
Chain of Transcriptional activator Myb (Homo sapiens) (P10242 whole entry, looked up): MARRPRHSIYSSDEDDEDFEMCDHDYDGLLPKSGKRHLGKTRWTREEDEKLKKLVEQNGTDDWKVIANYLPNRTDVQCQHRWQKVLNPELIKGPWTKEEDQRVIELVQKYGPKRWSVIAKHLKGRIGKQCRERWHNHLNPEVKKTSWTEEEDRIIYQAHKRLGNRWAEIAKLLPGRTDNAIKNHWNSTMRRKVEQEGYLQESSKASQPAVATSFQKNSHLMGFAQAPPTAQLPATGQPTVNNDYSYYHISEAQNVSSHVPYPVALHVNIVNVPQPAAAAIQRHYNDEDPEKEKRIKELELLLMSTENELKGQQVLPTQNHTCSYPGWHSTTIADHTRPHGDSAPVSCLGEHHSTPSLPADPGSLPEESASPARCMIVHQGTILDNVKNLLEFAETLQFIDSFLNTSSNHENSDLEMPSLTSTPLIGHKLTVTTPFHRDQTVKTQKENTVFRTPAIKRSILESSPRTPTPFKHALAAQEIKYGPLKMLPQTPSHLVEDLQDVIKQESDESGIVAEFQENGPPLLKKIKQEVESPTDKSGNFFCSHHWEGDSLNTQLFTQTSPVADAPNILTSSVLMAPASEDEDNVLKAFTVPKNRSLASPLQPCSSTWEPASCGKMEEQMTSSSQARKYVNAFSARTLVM
Chain of Hepatocyte nuclear factor 4-alpha (Homo sapiens) (P41235 whole entry, looked up, the tested form may be a part): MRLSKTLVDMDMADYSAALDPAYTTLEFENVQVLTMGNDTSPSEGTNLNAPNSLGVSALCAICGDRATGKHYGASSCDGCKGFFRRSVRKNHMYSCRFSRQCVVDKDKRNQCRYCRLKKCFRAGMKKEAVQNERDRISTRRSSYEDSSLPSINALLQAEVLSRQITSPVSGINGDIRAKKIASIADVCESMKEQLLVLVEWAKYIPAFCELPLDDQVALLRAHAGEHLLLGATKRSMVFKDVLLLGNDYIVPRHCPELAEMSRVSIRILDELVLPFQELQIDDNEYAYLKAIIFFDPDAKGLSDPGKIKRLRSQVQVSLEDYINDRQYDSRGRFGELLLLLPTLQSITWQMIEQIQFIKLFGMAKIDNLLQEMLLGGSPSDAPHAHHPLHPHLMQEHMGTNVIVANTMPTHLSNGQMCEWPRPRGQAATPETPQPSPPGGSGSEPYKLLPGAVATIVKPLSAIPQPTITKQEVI

O=C(NS(=O)(=O)/C=C/c1cccs1)c1ccc(F)cc1Br
active: [6] 44.7 µM
not listed: [12] | [13] | [14] | [15] | [16]
inactive: all other assays above

CC(C)c1cccc(C(C)C)c1
not listed: [1] | [14] | [15] | [16]
inactive: all other assays above

O=[Si]=O
inactive: all assays above

CC1=C(C)S(=O)(=O)CCS1(=O)=O
active: [6] 17.8 µM
not listed: [1] | [12] | [14] | [15]
inactive: all other assays above

CO[C@@H]1COCC[C@@H]1N[C@@H]1CC[C@@](C(=O)N2CCc3ncc(C(F)(F)F)cc3C2)(C(C)C)C1
not listed: [1] | [12] | [14] | [15] | [16]
inactive: all other assays above

CCC(C)N(C)C(=O)c1cc2ccccc2c(-c2ccccc2Cl)n1 (stereo not drawn)
active: [3] 63 µM | [6] 16.8 µM | [7] 37 µM
not listed: [12] | [14] | [16]
inactive: all other assays above

Cc1occc(=O)c1O
not listed: [1] | [14] | [15]
inactive: all other assays above

CC(=O)O[C@]1(C(C)=O)CC[C@H]2[C@@H]3C=C(Cl)C4=CC(=O)[C@@H]5C[C@@H]5[C@]4(C)[C@H]3CC[C@@]21C
active: [2] 50.8 µM | [3] 26.8 µM | [5] 164 µM | [6] 48.4 µM [middle of 4 runs] | [7] 73.6 µM and 64.9 µM and 45.3 µM
inactive: [14] | [12] | [1] | [15] | [2] | [3] | [4] | [5] | [13] | [6] | [7] | [8] | [9] | [10] | [11] | [16]

CCCC[C@H]1CN(CC2CCOCC2)C(=O)OC12CCN(C1(C)CCN(C(=O)c3c(C)ncnc3C)CC1)CC2
not listed: [12] | [13]
inactive: all other assays above

Oc1ccc(O)cc1
active: [6] 16.6 µM | [10] 15.6 µM | [11] 20 µM
not listed: [14]
inactive: all other assays above

O=NO
not listed: [14]
inactive: all other assays above

— PubChem BioAssay (EPA / NIEHS)
